ELG1 DNA repair = qHTS screen for small molecules that inhibit ELG1-dependent DNA repair in human embryonic kidney (HEK293T) cells expressing luciferase-tagged ELG1; HEK293T ELG1-luciferase reporter, luminescence, 16 h; DNA damage induced by 5-fluorouridine; Potency, µM (doses to about 46.1 µM), without a hit: at the highest dose activity change, negative = inhibition, actives largely listed as inhibitors; actives 2.3% (n = 330,000); further: on the % scale 0 is the no-effect control and ±100 the full control effect; nearly all actives have a fitted effect of over 55% in size
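Luminescence from the luciferase reporter, measured 30 min after ONE-Glo reagent at room temperature, was the read-out. Beforehand, 2,000 cells per well were exposed for 16 hr at 37 °C to 5-fluorouridine together with compound or vehicle.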
ELG1 genotoxic = qHTS screen for small molecules that induce genotoxicity in human embryonic kidney (HEK293T) cells expressing luciferase-tagged ELG1. actives 1.3% (n = 330,000). Potency, µM (top dose mostly 46 µM), inactives show top-dose activity change, positive = activation, actives largely listed as activators. HEK293T ELG1-luciferase reporter, luminescence, 16 h; further: % of control where 0% means no effect; nearly all actives have a fitted effect of over 60% in size
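Quantitative HTS format in 1536-well plates. HEK293T ELG1-luciferase reporter cells receive test compound and are incubated 16 hr at 37 °C, 5% CO2; ONE-Glo added, 30 min room temperature, then luminescence read.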
NPC1 prom act = qHTS Assay for NPC1 Promoter Activators | actives 2.4% (n = 320,000) | Huh7 NPC1 promoter luciferase reporter, 24 h | Potency, µM (top dose mostly 9.22 µM), for inactives: at the highest dose activation, most hits filed as activators; further: % of control where 0% means no effect; nearly all actives have a fitted effect of over 60% in size
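Luminescence read-out of NPC1 promoter-driven luciferase in stably transfected Huh7 cells; compounds delivered in DMSO and left 24 h at 37C, 5% CO2, qHTS titration format.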
FLuc modulator = qHTS profiling assay for firefly luciferase inhibitor/activator using purifed enzyme and Km concentrations of substrates (counterscreen for miR-21 project); Luciferin 4-monooxygenase (Photinus pyralis), P08659; purified FLuc, Km substrates, luminescence inhibition; Potency, µM (series often up to 57.5 µM), for the others: at the highest dose activity change, negative = inhibition, most hits filed as inhibitors; actives 6.9% (n = 360,000); AID 588342, 2011;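 further: plate controls were vehicle for no effect and reference inhibitor for full effect; nearly all actives have a fitted effect of over 55% in size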
Target sequence (P08659 whole entry, looked up): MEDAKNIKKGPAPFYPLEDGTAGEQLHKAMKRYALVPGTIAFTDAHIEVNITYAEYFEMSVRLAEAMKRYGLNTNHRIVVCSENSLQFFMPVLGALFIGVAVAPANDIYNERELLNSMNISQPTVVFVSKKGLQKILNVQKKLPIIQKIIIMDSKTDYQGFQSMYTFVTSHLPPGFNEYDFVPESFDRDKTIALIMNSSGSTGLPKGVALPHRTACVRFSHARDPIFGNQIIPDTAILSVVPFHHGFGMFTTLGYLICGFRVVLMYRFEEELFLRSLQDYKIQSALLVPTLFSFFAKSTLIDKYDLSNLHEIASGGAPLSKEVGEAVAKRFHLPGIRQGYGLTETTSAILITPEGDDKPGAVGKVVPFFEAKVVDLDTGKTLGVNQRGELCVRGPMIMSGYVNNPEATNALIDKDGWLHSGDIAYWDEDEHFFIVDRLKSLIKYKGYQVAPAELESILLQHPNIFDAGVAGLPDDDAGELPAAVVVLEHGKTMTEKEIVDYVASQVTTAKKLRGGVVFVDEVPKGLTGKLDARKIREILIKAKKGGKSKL
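Purified P. pyralis luciferase (10nM final) with 10uM D-luciferin and 10uM ATP (Km levels) in 50mM Tris acetate pH 7.5, 10mM Mg acetate, 0.01% Tween-20, 0.05% BSA; qHTS 6-point titration, ~60 µM downward; luminescence read.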
SMN2 splice enh = qHTS Assay for Enhancers of SMN2 Splice Variant Expression. HEK293 SMN2-luciferase splicing reporter, luminescence, 30-36 h. Potency, µM (top dose mostly 46.1 µM), for inactives: top-dose activity change, positive = activation, usual class: activators. actives 2.8% (n = 210,000); further: % of control where 0% means no effect; nearly all actives have a fitted effect of over 55% in size
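HEK293 cells carry an SMN2 minigene-luciferase reporter in which exon 7 inclusion puts luciferase in frame. Cells were seeded at 2000 cells/well, attached for 10-12 hours, then exposed to compounds for 30-36 hours at 37C before ONE-Glo luminescence.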
Rab9 prom act = qHTS Assay for Rab9 Promoter Activators. Huh7 Rab9 promoter-luciferase reporter, luminescence, 24 h. Potency, µM (top dose mostly 9.22 µM), inactives show top-dose activation, negative = inhibition, actives largely listed as activators. actives 2.8% (n = 320,000). AID 485297, 2010; further: % of control where 0% means no effect; nearly all actives have a fitted effect of over 60% in size
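Steps: seed 1500 Huh7 Rab9-luc cells per well, rest 2 h at 37 °C; add compound in DMSO; incubate 24 h; add luciferase reagent, 10 min ambient; read luminescence.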
An asterisk follows results filed as active. A selection: hits, their analogues and other compounds. The true share with any hit is near 9.2%. The call rests on the fitted dose curve; in most records, active means well fitted curve in the direction sought with a large enough effect; inconclusive means small, poorly fitted or top-dose-only effect, or another doubt; inactive means no such curve, though single readings can be large; an effect the other way counts as inactive or inconclusive. Potency means the concentration at half of the fitted maximal effect.

How did O=C(CCc1ccccc1)c1ccc2c(c1)OCCCO2 do in these assays?
ELG1 DNA repair: inconclusive; ELG1 genotoxic: 4.1µM*; NPC1 prom act: 3.2µM*; FLuc modulator: 4.3µM*; SMN2 splice enh: inconclusive; Rab9 prom act: 0.63µM*

How did CC(C)CCNC(=O)COc1ccc2c(c1)C(=O)CC(C)(C)O2 do in these assays?
ELG1 DNA repair: inconclusive; ELG1 genotoxic: inconclusive; NPC1 prom act: 9%; FLuc modulator: -19%; SMN2 splice enh: 17%; Rab9 prom act: 23%

How did Cc1ccc(NC(=O)Cn2c(=O)n(Cc3nc(C)no3)c(=O)c3cc4c(cc32)OCO4)c(Cl)c1 do in these assays?
FLuc modulator: -5%

How did Cc1ccc(-c2nc(CSCC(=O)NCCN3CCN(Cc4ccccc4)CC3)c(C)o2)cc1 do in these assays?
ELG1 DNA repair: 16µM*; ELG1 genotoxic: -9%; NPC1 prom act: -13%; FLuc modulator: inconclusive; SMN2 splice enh: -29%; Rab9 prom act: -12%

Results for CCOc1ccccc1N1CCN(C(=O)CCCN2C(=O)c3cccc4cccc(c34)C2=O)CC1 ?
ELG1 DNA repair: 23µM*; ELG1 genotoxic: -5%; NPC1 prom act: 0%; FLuc modulator: 1%; SMN2 splice enh: 0%; Rab9 prom act: -2%

What do the screens show for `Cc1ccc(NC(=O)CCCc2ccccc2)nc1`?
ELG1 DNA repair: inconclusive; ELG1 genotoxic: inconclusive; NPC1 prom act: inconclusive; FLuc modulator: 17µM*; SMN2 splice enh: 16µM*; Rab9 prom act: 4µM*

Results for COc1ccccc1NC(=O)Nc1ccc(C(N)=O)cc1 ?
ELG1 DNA repair: inconclusive; ELG1 genotoxic: 14%; NPC1 prom act: 18%; FLuc modulator: inconclusive; SMN2 splice enh: inconclusive; Rab9 prom act: inconclusive

What do the screens show for `N#Cc1c(-c2ccccc2)nc(-c2ccccc2)nc1N1CCOCC1`?
ELG1 DNA repair: 15µM*; ELG1 genotoxic: 0%; NPC1 prom act: -3%; FLuc modulator: 0%; SMN2 splice enh: -10%; Rab9 prom act: -2%

How did CC[C@H](C)[C@@H](C(=O)N1CCNCC1)n1cc([C@@H](N)CO)nn1 do in these assays?
ELG1 DNA repair: 14%; ELG1 genotoxic: 4%; NPC1 prom act: 2%; FLuc modulator: -6%; Rab9 prom act: -4%

How did C/C(=N\NC(=O)c1nnn(-c2nonc2N)c1-c1ccc2c(c1)OCO2)c1cccs1 do in these assays?
ELG1 DNA repair: 2%; ELG1 genotoxic: 3%; NPC1 prom act: -5%; FLuc modulator: -1%; Rab9 prom act: -7%

Results for Cc1ccnc(N2C(=O)c3ccccc3C2Nc2cccc(C)c2C)c1 (stereo unspecified) ?
ELG1 DNA repair: inconclusive; ELG1 genotoxic: 1%; NPC1 prom act: -3%; FLuc modulator: 3%; SMN2 splice enh: 9%; Rab9 prom act: -4%

How did COc1ccc(-c2cc3nc(-c4ccccc4)cc(N4CCCC(O)C4)n3n2)cc1 (stereo unspecified) do in these assays?
ELG1 DNA repair: 16µM*; ELG1 genotoxic: -7%; NPC1 prom act: 0%; FLuc modulator: -6%; Rab9 prom act: -4%

What do the screens show for `Cc1ccc(S(=O)(=O)N(C)C)cc1NC(=O)CSc1nncs1`?
ELG1 DNA repair: 1%; ELG1 genotoxic: 4%; NPC1 prom act: -4%; FLuc modulator: -5%; Rab9 prom act: -7%

How did COC(=O)c1[nH]c2cc(OC)c(OC)cc2c1NC(=O)CN1CCN(Cc2ccccc2)CC1 do in these assays?
ELG1 DNA repair: 1.6µM*; ELG1 genotoxic: -3%; NPC1 prom act: 1%; FLuc modulator: -1%; SMN2 splice enh: -4%; Rab9 prom act: -8%

What do the screens show for `O=C(OCC(=O)c1ccc[nH]1)c1ccc2ccccc2n1`?
ELG1 DNA repair: -1%; ELG1 genotoxic: 5%; NPC1 prom act: -1%; FLuc modulator: inconclusive; SMN2 splice enh: 6%; Rab9 prom act: -5%

What do the screens show for `Fc1ccc(Nc2nc(-c3cccnc3)cs2)cc1`?
ELG1 DNA repair: inconclusive; ELG1 genotoxic: inconclusive; NPC1 prom act: 8%; FLuc modulator: 3µM*; SMN2 splice enh: 13µM*; Rab9 prom act: inconclusive

What do the screens show for `CCOC(=O)c1c(S(=O)(=O)NCC(=O)N2CCN(c3cccc(OC)c3)CC2)c(C)n(C)c1C`?
ELG1 DNA repair: -10%; ELG1 genotoxic: 0%; NPC1 prom act: -1%; FLuc modulator: 0%; Rab9 prom act: 0%

Results for c1ccc(-c2nc(N3CCOCC3)cc(N3CCOCC3)n2)cc1 ?
ELG1 DNA repair: 15µM*; ELG1 genotoxic: -8%; NPC1 prom act: -11%; FLuc modulator: 0%; SMN2 splice enh: -6%; Rab9 prom act: -12%

How did CC1Oc2ccccc2C=C1/C=N/NC(=O)c1ccccc1O (stereo unspecified) do in these assays?
ELG1 DNA repair: -8%; ELG1 genotoxic: -3%; NPC1 prom act: inconclusive; FLuc modulator: 1.7µM*; SMN2 splice enh: 13µM*; Rab9 prom act: inconclusive

Results for COC(=O)c1ccc(N=NN2CCOCC2)cc1 ?
ELG1 DNA repair: inconclusive; ELG1 genotoxic: inconclusive; NPC1 prom act: inconclusive; FLuc modulator: 17µM*; SMN2 splice enh: 11µM*; Rab9 prom act: inconclusive

How did CC(C)c1ccc2[nH]c3c(c2c1)CCC/C3=N\NC(=O)c1ccncc1 do in these assays?
ELG1 DNA repair: 18µM*; ELG1 genotoxic: -16%; NPC1 prom act: -6%; FLuc modulator: -2%; Rab9 prom act: -8%

How did CC(=O)NNc1ncnc2c1cnn2-c1ccc(C)cc1 do in these assays?
ELG1 DNA repair: inconclusive; ELG1 genotoxic: inconclusive; NPC1 prom act: -3%; FLuc modulator: inconclusive; Rab9 prom act: 5%

Results for COCCNc1ccc(-c2nc(-c3ccco3)no2)cc1[N+](=O)[O-] ?
FLuc modulator: -15%

How did CC(C)c1cccc(C2=CC(=O)C[C@H](c3ccc4c(c3)OCO4)C2)c1 do in these assays?
ELG1 DNA repair: 8%; ELG1 genotoxic: 0%; NPC1 prom act: 6%; FLuc modulator: 4%; Rab9 prom act: 1%

Results for CCc1ccc(Nc2nnc(-c3cc4cc(OC)ccc4oc3=O)s2)cc1 ?
FLuc modulator: -4%

How did Cc1cccc(-n2cc(CN3CCCN(C=O)CC3)c(-c3cccc(F)c3)n2)c1 do in these assays?
ELG1 DNA repair: -14%; ELG1 genotoxic: 1%; NPC1 prom act: -5%; FLuc modulator: 13µM*; Rab9 prom act: 0%

High-throughput results as filed in PubChem.
